The text below walks through data of PubChem BioAssay AID589 (National Center for Advancing Translational Sciences (NCATS), 2007).

The campaign covered roughly 59,000 compounds. About 6,200 (11%) were called active. Roughly 9% stayed inconclusive and do not appear here. Cut-off read from the data, not from the text of the source: active = max dye-equivalent concentration above about 10 nM; inconclusive = mostly about 1.1 nM to 9.6 nM; inactive = weaker than that. The entries come from a sample that favours actives as a whole.

This experiment in a line: qHTS Assay for Spectroscopic Profiling in 4-MU Spectral Region. Conditions: compound autofluorescence, 340/450 nm, 4-MU equivalents; active compounds read high. The gist of the method:
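Intrinsic fluorescence at 340/450 nm (ex/em) was read after 15 min at room temperature in pH 8.0, 100 mM Tris. Each compound concentration expressed as 4-MU-equivalent concentration from a six-point 4-MU standard series on each plate.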
(In general: Quantitative high-throughput screening tests each substance at several concentrations.)
As to `O=C(CNC(=O)c1ccc(Cl)cc1Cl)NCC(=O)Nc1ccccc1N1CCOCC1`, the max dye-equivalent concentration result is “inactive”.

In the case of `Cc1cc(N2CCCC2)n2nc(C)c(-c3ccccc3)c2n1`, the max dye-equivalent concentration is 660 nM (active).

`C/C(N)=C(\C#N)C(=O)NCCc1ccccn1`: the max dye-equivalent concentration is 46 nM (active).

As for `COCCCNC(=O)c1ccc2c(c1)ncn2-c1ccccc1OC`, the max dye-equivalent concentration entry is “inactive”.

As for `COc1cccc(N2C(=O)CC(N3CCN(S(=O)(=O)c4ccccc4)CC3)C2=O)c1` (stereo not given), the max dye-equivalent concentration result was “inactive”.

Consider `COc1ccc(OCCCC(=O)Nc2nnc(C3CCCO3)s2)cc1` (stereo not given), for which the max dye-equivalent concentration entry is “inactive”.

For the compound `O=c1c2cc3c(=O)n(CC4CCCO4)c(=O)c3cc2c(=O)n1CC1CCCO1` (stereo not given), the max dye-equivalent concentration result is “inactive”.

As to `COc1ccc(CNc2ncnc3ccc(-c4cccnc4)cc23)c(OC)c1`, the max dye-equivalent concentration result is “inactive”.

Take `CCCCn1c(SCc2ncc(-c3ccccc3)o2)nc2cc(S(N)(=O)=O)ccc21`: the max dye-equivalent concentration result is “inactive”.

As for `COc1ccccc1CCn1c(=O)c(-c2cn(C)c3ccccc23)nc2cncnc21`, the max dye-equivalent concentration result was “inactive”.

Consider `O=C(c1cnccn1)N1CCC2(CCCN(Cc3ccccc3)C2)CC1`, for which the max dye-equivalent concentration result is “inactive”.

As for `Cc1cc(C)c(NC(=O)CS(=O)CC(=O)Nc2cccnc2)c(C)c1` (stereo not given), the max dye-equivalent concentration entry is “inactive”.

Take `CCOC(=O)Nc1ccc2c(c1)N(C(=O)CN1CCN3CCCC3C1)c1ccccc1CC2` (stereo not given): the max dye-equivalent concentration result was “inactive”.

Regarding `Cc1ccc(CC2CC(=O)N(c3ccc4c(c3)OCCO4)C2=O)cc1` (stereo not given), the max dye-equivalent concentration result was “inactive”.

For `CCCSc1nc2c(c(=O)[nH]c(=O)n2C)n1CCc1ccccc1`, the max dye-equivalent concentration result was “inactive”.

For the compound `Cc1cc(C)c2c(n1)nn1c(N3CCOCC3)cc(C)nc21`, the max dye-equivalent concentration is 6300 nM (active).

Take `O=C1c2ccccc2C(=O)N1CCCSc1ccccc1`: the max dye-equivalent concentration result is “inactive”.

As to `Fc1ccc(-c2ccc(-c3nn4c(-c5ccco5)nnc4s3)o2)cc1`, the max dye-equivalent concentration is 51 nM (active).

With `COC(=O)Cn1cc(C(=O)c2cccs2)c2ccccc21`, the max dye-equivalent concentration entry is “inactive”.

Turning to `COc1ccc(NC(=O)N2CC3(CCN(C(=O)c4cccn4C)CC3)C2)cc1`, the max dye-equivalent concentration result was “inactive”.

In the case of `Nc1nnnn1/N=C/c1cccs1`, the max dye-equivalent concentration entry was “inactive”.

`O=C(O)c1ccc(NC(=O)C2CCCCC2)cc1`: the max dye-equivalent concentration entry was “inactive”.

`CCCCN(C)C(=O)C1CCN(Cc2ccccn2)CC1`: the max dye-equivalent concentration entry is “inactive”.

On to `Cc1ccc(N2CCN(S(=O)(=O)N(C)C)CC2)cc1Cl`, for which the max dye-equivalent concentration entry is “inactive”.

Turning to `N#Cc1c2c(c(N3CCN(CCO)CC3)n3c1nc1ccccc13)CCCC2`, the max dye-equivalent concentration was 26 nM (active).

For the compound `CN1CCc2[nH]nc(-c3n[nH]c4c3CN(C)CC4)c2C1`, the max dye-equivalent concentration entry is “inactive”.

On to `CCCC(CCC(=O)OC)(C(=O)OCC)c1csc(N)n1` (stereo not given), for which the max dye-equivalent concentration result is “inactive”.

With `Cn1c(NC(=O)c2ccco2)c(-c2ccccc2Cl)c(=O)c2ccccc21`, the max dye-equivalent concentration entry is “inactive”.

For the compound `CCN1C(=O)/C(=C\N2CCN(c3ccccc3)CC2)SC1=S`, the max dye-equivalent concentration result is “inactive”.

`CC(Nc1nc(N2CCCC2)nc2ccccc12)c1ccccc1` (stereo not given): the max dye-equivalent concentration was 150 nM (active).

Take `C=CCOc1ccc(C2/C(=C(\O)c3c(C)[nH]c(C(=O)OC)c3C)C(=O)C(=O)N2CCN(C)C)cc1` (stereo not given): the max dye-equivalent concentration result is “inactive”.

As to `Cc1ccc(F)cc1NC(=O)c1cccc(N(C)C)c1`, the max dye-equivalent concentration result was “inactive”.

`CCCS(=O)(=O)N1CCC(C(=O)NCCc2ccc(OC)c(OC)c2)CC1`: the max dye-equivalent concentration result was “inactive”.

Regarding `O=C(c1ccc2c(c1)OCCO2)C1CCN(S(=O)(=O)c2cccc(F)c2)CC1`, the max dye-equivalent concentration is 12 nM (active).

For `Cc1ccc(S(=O)(=O)C(C#N)c2nc3ccccc3nc2N2CCCC2)cc1C` (stereo not given), the max dye-equivalent concentration is 150 nM (active).

With `Nc1ncc(-c2cc3ccccc3oc2=O)s1`, the max dye-equivalent concentration result is “inactive”.

Take `Nc1nonc1-c1noc(-c2ccc(Br)o2)n1`: the max dye-equivalent concentration entry is “inactive”.

Consider `Cc1nnc(SCC(N)=O)n1CC1CCCO1` (stereo not given), for which the max dye-equivalent concentration entry was “inactive”.

Take `COc1cc(-c2nnc(Cn3cc(C(F)(F)F)ccc3=O)o2)cc(OC)c1OC`: the max dye-equivalent concentration entry is “inactive”.

Regarding `O=C(NCc1ccc2c(c1)OCO2)c1ccc2c(c1)C(=O)N(CC1CCCO1)C2=O` (stereo not given), the max dye-equivalent concentration result is “inactive”.

Take `CC(=O)c1c(C)n(-c2ccc(N(C)C)cc2)c2ccc(OCC(N)=O)cc12`: the max dye-equivalent concentration result is “inactive”.

For the compound `COc1cc(C(=O)Nc2nccs2)cc(OC)c1OC`, the max dye-equivalent concentration result is “inactive”.

`O=C(NCCN=C1NS(=O)(=O)c2ccccc21)c1ccc(S(=O)(=O)N2CCOCC2)cc1`: the max dye-equivalent concentration entry is “inactive”.

With `Cc1nc2cnc(Nc3ccccc3)nc2n(C[C@H]2CCCO2)c1=O`, the max dye-equivalent concentration entry is “inactive”.

With `CN(C)CCCn1c(N)c(C#N)c2nc(C#N)c(C#N)nc21`, the max dye-equivalent concentration was 730 nM (active).

Take `Cc1ccccc1NC(=O)c1ccccc1`: the max dye-equivalent concentration entry was “inactive”.

Turning to `NS(=O)(=O)c1cc2c(cc1Cl)NC(C(Cl)Cl)NS2(=O)=O` (stereo not given), the max dye-equivalent concentration was 6500 nM (active).

On to `O=C(NCCN1CCOCC1)c1c(F)c(F)c(F)c(F)c1F`, for which the max dye-equivalent concentration result was “inactive”.

For `Cc1ccc(Cn2c(C)nc3c(c2=O)c2nc4ccccc4nc2n3Cc2ccco2)cc1`, the max dye-equivalent concentration was 760 nM (active).

Take `Cc1ccc(Cc2nc(-c3cccc(C)c3)no2)cc1`: the max dye-equivalent concentration result was “inactive”.

Take `O=C(NCCC1=CCCCC1)C1CCN(Cc2cnn(-c3ccccc3)c2-n2cccc2)CC1`: the max dye-equivalent concentration entry was “inactive”.

For `CCC1(C)Cc2c(sc3nc4n(c(=O)c23)CCCS4)CO1` (stereo not given), the max dye-equivalent concentration is 47 nM (active).

For `COc1ccc2[nH]c(=O)c(CN(CC3CCCO3)C(=O)Nc3ccccc3)cc2c1` (stereo not given), the max dye-equivalent concentration is 110 nM (active).

For `O=S(=O)(Nc1ccccc1N1CCOCC1)c1ccc(Cl)s1`, the max dye-equivalent concentration result was “inactive”.

As to `Cc1nc2nc(SCC(=O)NCc3ccco3)nn2c(C)c1Cc1ccccc1`, the max dye-equivalent concentration result was “inactive”.
